Common to all, as to settings: concentration: 1 μM, replicates: in singlicate; n = 1
The test system of assay [1] is CSNK2A2.
Assay [2] concerns T1, CTK.
T1 construct: gene MATK

Assay [3] concerns DAPK1.
Assay [4] has as its system DAPK2.
The test system of assay [5] is DAPK3.
In assay [6] the test system is T2, DCAMKL1.
T2 construct: gene DCLK1

Assay [7] relates to T3, DCAMKL2.
T3 construct: gene DCLK2

In assay [8] the test system is T4, DCAMKL3.
T4 construct: gene DCLK3

Assay [9] has as its system DDR1.
The test system of assay [10] is DDR2.
Assay [11] deals with T5, DLK.
T5 construct: gene MAP3K12

For assay [12], the system named is T6, DMPK2.
T6 construct: gene CDC42BPG

Assay [13] deals with DMPK.
Assay [14] concerns T7, DRAK1.
T7 construct: gene STK17A

In assay [15] the test system is T8, DRAK2.
T8 construct: gene STK17B

Assay [16] concerns DYRK1A.
Assay [17] deals with DYRK1B.
For assay [18], the system named is DYRK2.
For assay [19], the system named is EGFR.
Assay [20] has as its system EIF2AK1.

SMILES strings stand for the structures.
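Also: KINOMEscan kinase panel screen.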

For `CCC(=O)c1c(-c2ccccc2)c2cc(Cl)ccc2c(=O)n1Cc1ccc(C(=O)O)cc1`, the “%Inh” value in [1] is on record as 0%; in assay [2] it was 0%; in assay [3], 13%; in assay [4], 0%; in [5] it was 0%; in assay [6] it was 8%. Moreover, the “%Inh” value in assay [7] came to 0%; in assay [8], 0%; in assay [9], 24%; in [10], 34%; in [11], 0%; in assay [12], 0%. Also, the “%Inh” value in assay [13] is given as 0%; in assay [14] it was 0%; in assay [15], 2%; in assay [16], 0%; in assay [17], 39%; in assay [18], 15%. Besides, the “%Inh” value in assay [19] and in [20] was 0% throughout.
Consider `Cc1cccc(-c2cc(-c3c[nH]nc3-c3ccccn3)ccn2)c1` [GW679395], for which the “%Inh” value in [1] was determined as 8%; in assay [2], 0%; in assay [3], 6%; in [4], 0%; in [5] it was 16%; in assay [6], 14%. Further, the “%Inh” value turned out to be 0% in assay [7]; 13% in [8]; 36% in assay [9]; 8% in assay [10]; 13% in [11]; 1% in [12]. The “%Inh” value in [13] stood at 0%; in assay [14], 0%; in assay [15], 0%; in [16], 24%; in assay [17] it was 0%; in assay [18], 0%. The figures for the “%Inh” value in [19] and in assay [20] were 31% and 0%, respectively.
On to `Cc1cccc(-c2nc(Nc3ccc4c(cnn4C)c3)c3ccccc3n2)n1` [GW876731], for which the “%Inh” value in assay [1] is 0%; in assay [2] it was 4%; in assay [3], 0%; in assay [4], 0%; in assay [5], 14%; in [6] it was 0%. The “%Inh” value is recorded as 11% in assay [7]; 0% in assay [8]; 3% in assay [9]; 1% in [10]; 0% in assay [11]; 22% in assay [12]. Besides, the “%Inh” value in assay [13] is 8%; in [14], 7%; in [15] it was 3%; in [16] it was 0%; in assay [17], 20%; in assay [18] it was 11%. The “%Inh” value in assay [19] and in assay [20] was 0% in each case.
Consider `Cl.c1ccc(Cn2cnc3cc(Nc4ncnc5ccccc45)ccc32)cc1` [GW272142], for which the “%Inh” value in assay [1] was found to be 0%; in [2], 0%; in [3] it was 0%; in assay [4] it was 0%; in assay [5], 22%; in assay [6] it was 4%. Also, the “%Inh” value in assay [7] amounted to 20%; in assay [8] it was 0%; in assay [9], 5%; in [10], 14%; in assay [11] it was 6%; in [12], 11%. Moreover, the “%Inh” value in assay [13] amounted to 0%; in [14], 0%; in assay [15] it was 0%; in [16], 17%; in assay [17] it was 2%; in assay [18] it was 21%. Moreover, the “%Inh” value in assay [19] was determined as 20%; in assay [20], 0%.
In the case of `CC(C)(C)c1ccc(C(=O)Nc2cn3cc(-c4ccccc4)ccc3n2)cc1`, the “%Inh” value in [1] turned out to be 75%; in assay [2] it was 0%; in [3], 9%; in assay [4], 0%; in [5], 0%; in assay [6], 33%. For the same compound, the “%Inh” value is listed as 0% in assay [7]; 21% in [8]; 4% in [9]; 28% in assay [10]; 0% in assay [11]; 0% in assay [12]. The “%Inh” value in [13] is 0%; in assay [14], 0%; in assay [15] it was 0%; in [16], 0%; in assay [17], 0%; in [18], 37%. Moreover, the “%Inh” value is 5% in [19] and 0% in assay [20].
As for `OCCCNc1nccc(-c2c(-c3cccc(C(F)(F)F)c3)nn3cc(C(F)(F)F)ccc23)n1` [GW630813], the “%Inh” value stood at 27% in [1]; 0% in [2]; 0% in assay [3]; 0% in assay [4]; 3% in [5]; 40% in assay [6]. The “%Inh” value is listed as 0% in assay [7]; 0% in [8]; 15% in assay [9]; 40% in assay [10]; 37% in assay [11]; 39% in assay [12]. The “%Inh” value amounted to 0% in assay [13]; 0% in assay [14]; 0% in assay [15]; 26% in [16]; 0% in [17]; 0% in assay [18]. In addition, the “%Inh” value in assay [19] was determined as 26%; in [20] it was 0%.
Take `CCc1ccc(-c2ccc3c(c2)-c2nn(C)cc2S(=O)(=O)N3C)cc1`: the “%Inh” value in assay [1] was 0%; in [2], 0%; in assay [3], 25%; in [4], 0%; in assay [5], 9%; in assay [6], 22%. Also, the “%Inh” value in assay [7] was determined as 0%; in assay [8] it was 0%; in assay [9], 0%; in assay [10] it was 41%; in [11] it was 0%; in assay [12], 0%. The “%Inh” value in assay [13], in [14], in assay [15], in [16], in assay [17] and in assay [18] was 0% throughout. For the same compound, the “%Inh” value in [19] and in assay [20] was 0% throughout.
In the case of `Nc1n[nH]c2ncc(-c3ccccc3)cc12` [SB-517081], the “%Inh” value in assay [1] was found to be 11%; in [2] it was 0%; in assay [3], 12%; in assay [4], 0%; in assay [5], 29%; in assay [6], 13%. Moreover, the “%Inh” value in [7] is given as 13%; in assay [8] it was 22%; in assay [9], 0%; in assay [10], 23%; in assay [11], 27%; in [12], 0%. Also, the “%Inh” value in [13] is listed as 0%; in assay [14] it was 34%; in [15], 0%; in [16], 17%; in [17], 0%; in [18] it was 30%. The “%Inh” value in assay [19] was 0%; in assay [20] it was 18%.
Regarding `COc1ccc(Nc2nccc(N3CCC(NS(=O)(=O)c4ccc(NC(C)=O)cc4)C3)n2)cc1` (stereo not shown) [GSK1379729], the “%Inh” value in assay [1] is reported as 18%; in assay [2] it was 0%; in assay [3], 0%; in [4] it was 0%; in assay [5], 6%; in assay [6], 10%. The “%Inh” value in assay [7] is recorded as 0%; in assay [8] it was 53%; in assay [9] it was 13%; in [10], 26%; in assay [11] it was 23%; in assay [12] it was 8%. The “%Inh” value in assay [13] was found to be 0%; in assay [14], 0%; in assay [15], 4%; in [16], 8%; in [17], 3%; in [18], 3%. The “%Inh” value in assay [19] was 36%; in [20], 0%.
For `Cc1ccc(Oc2ccc(Nc3ncnc4cc[nH]c34)cc2C)cn1`, the “%Inh” value was found to be 13% in [1]; 29% in [2]; 0% in assay [3]; 0% in assay [4]; 0% in assay [5]; 0% in assay [6]. Besides, the “%Inh” value in assay [7] was 0%; in assay [8], 0%; in assay [9] it was 0%; in assay [10], 0%; in [11], 22%; in assay [12] it was 0%. Besides, the “%Inh” value in assay [13], in assay [14], in assay [15], in assay [16], in assay [17] and in assay [18] was 0% in each case. In addition, the “%Inh” value came to 71% in [19] and 13% in assay [20].
For `COc1cccc(C2=C(N(C)c3ccccc3)C(=O)NC2=O)c1` [SB-334865], the “%Inh” value in assay [1] is 3%; in assay [2], 0%; in [3], 6%; in assay [4], 0%; in [5] it was 14%; in assay [6], 18%. For the same compound, the “%Inh” value in assay [7] came to 0%; in [8], 16%; in assay [9], 0%; in [10], 22%; in assay [11], 4%; in assay [12], 0%. In addition, the “%Inh” value turned out to be 0% in assay [13]; 0% in assay [14]; 0% in [15]; 4% in assay [16]; 0% in assay [17]; 0% in assay [18]. For the same compound, the “%Inh” value in assay [19] was found to be 36%; in [20] it was 0%.
